# Assay results published in article PMC7862700, “An all-to-all approach to the identification of sequence-specific readers for epigenetic DNA modifications on cytosine”.
# Legend:
# Assay in all cases: DAPPL (digital affinity profiling via proximity ligation, sequencing); 10 mM Tris-HCl pH 7.5, 50 mM NaCl, 1 mM DTT, 4% glycerol, room temperature, 30 min; GST-TFs on glutathione beads, 16-mer random dsDNA library, 0.1% formaldehyde crosslink after washing; high values mean tight binding
# FLI1 = target: T1, FLI1 (Homo sapiens, UniProt Q01543 1-452); conditions: protein: recombinant; tags: N-terminal GST; dsDNA, one strand shown
# T1 sequence: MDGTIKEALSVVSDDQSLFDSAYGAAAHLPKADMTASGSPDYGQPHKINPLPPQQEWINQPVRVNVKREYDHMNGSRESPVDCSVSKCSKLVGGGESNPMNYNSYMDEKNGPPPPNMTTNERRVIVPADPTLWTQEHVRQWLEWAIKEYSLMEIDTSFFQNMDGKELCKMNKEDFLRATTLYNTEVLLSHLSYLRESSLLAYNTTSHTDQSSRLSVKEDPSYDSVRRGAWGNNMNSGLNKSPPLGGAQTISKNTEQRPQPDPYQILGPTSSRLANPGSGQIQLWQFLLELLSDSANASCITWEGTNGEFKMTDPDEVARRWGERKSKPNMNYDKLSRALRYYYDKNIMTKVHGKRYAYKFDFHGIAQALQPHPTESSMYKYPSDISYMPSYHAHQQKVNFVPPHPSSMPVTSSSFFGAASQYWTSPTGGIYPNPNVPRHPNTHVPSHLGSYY
# How it was run: (§1)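 Pools of DNA-barcoded human transcription factors, expressed in yeast as GST fusions on glutathione beads and combined with a tag-only sample, were incubated with 200 nmole of a 16-mer random double-stranded DNA library. Incubation took 30 min at room temperature in Tris/NaCl/DTT/glycerol buffer and was followed by washing, 0.1% formaldehyde crosslinking, proximity ligation (BsaI/T4 ligase, 1 h, 37 °C), PCR amplification and sequencing on an Illumina NextSeq500. Binding signal is the ratio of a hexamer's read frequency for a factor to its frequency for the tag-only sample.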
# ELK1 = target: T2, ELK1 (Homo sapiens, UniProt P19419 1-428); conditions: protein: recombinant; tags: N-terminal GST; dsDNA, one strand shown
# T2 sequence: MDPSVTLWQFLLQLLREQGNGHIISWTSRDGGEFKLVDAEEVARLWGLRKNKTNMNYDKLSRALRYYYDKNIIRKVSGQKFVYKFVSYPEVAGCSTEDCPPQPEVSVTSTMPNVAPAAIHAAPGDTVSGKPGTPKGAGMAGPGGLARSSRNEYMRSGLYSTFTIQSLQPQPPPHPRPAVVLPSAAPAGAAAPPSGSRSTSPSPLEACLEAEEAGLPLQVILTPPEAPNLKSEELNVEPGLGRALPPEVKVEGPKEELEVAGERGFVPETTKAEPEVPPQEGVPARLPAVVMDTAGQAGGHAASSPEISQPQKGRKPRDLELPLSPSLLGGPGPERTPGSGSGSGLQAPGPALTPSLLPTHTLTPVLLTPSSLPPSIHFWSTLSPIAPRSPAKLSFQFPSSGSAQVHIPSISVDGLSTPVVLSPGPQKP
# How it was run: as §1
# GABPA = target: T3, GABPA (Homo sapiens, UniProt Q06546 1-454); conditions: protein: recombinant; tags: N-terminal GST; dsDNA, one strand shown
# T3 sequence: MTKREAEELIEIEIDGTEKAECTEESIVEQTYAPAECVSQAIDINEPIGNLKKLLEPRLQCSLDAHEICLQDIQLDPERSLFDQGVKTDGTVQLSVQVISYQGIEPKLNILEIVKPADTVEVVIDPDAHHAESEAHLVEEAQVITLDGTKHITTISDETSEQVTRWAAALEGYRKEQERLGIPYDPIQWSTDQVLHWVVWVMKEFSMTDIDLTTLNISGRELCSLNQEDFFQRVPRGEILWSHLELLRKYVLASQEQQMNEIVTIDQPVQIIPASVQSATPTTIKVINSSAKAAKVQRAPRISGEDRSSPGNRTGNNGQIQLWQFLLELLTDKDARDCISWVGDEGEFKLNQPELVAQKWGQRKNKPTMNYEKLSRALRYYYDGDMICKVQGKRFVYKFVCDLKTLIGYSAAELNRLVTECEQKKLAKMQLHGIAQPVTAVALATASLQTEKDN
# How it was run: as §1
# ERG = target: T4, ERG (Homo sapiens, UniProt P11308 1-479); conditions: protein: recombinant; tags: N-terminal GST; dsDNA, one strand shown
# T4 sequence: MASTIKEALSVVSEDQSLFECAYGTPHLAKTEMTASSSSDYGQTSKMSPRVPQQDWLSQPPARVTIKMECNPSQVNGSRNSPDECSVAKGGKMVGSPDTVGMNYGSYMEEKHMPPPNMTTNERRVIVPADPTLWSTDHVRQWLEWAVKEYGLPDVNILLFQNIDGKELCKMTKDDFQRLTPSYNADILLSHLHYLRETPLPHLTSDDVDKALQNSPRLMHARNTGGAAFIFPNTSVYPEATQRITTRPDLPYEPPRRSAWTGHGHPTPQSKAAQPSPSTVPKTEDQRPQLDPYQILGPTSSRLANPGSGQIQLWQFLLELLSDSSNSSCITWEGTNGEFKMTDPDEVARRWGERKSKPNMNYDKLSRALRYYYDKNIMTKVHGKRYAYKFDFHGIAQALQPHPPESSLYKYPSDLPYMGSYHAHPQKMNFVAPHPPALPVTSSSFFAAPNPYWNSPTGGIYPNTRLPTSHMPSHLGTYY
# How it was run: as §1
# ELF1 = ELF1 (Homo sapiens, UniProt P32519 1-619); conditions: protein: recombinant; tags: N-terminal GST; dsDNA, one strand shown
# How it was run: as §1
# EHF = target: T5, EHF (Homo sapiens, UniProt Q9NZC4 1-300); conditions: protein: recombinant; tags: N-terminal GST; dsDNA, one strand shown
# T5 sequence: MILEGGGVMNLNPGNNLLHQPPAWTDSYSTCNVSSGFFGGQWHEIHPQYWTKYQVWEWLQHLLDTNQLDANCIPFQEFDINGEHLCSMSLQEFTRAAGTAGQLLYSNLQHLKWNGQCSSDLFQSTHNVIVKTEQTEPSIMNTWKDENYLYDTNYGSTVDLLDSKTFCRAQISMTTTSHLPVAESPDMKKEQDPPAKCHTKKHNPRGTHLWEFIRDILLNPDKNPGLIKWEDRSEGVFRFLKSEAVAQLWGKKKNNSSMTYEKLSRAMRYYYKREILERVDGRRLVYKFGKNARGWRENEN
# How it was run: as §1
# SPI1 = SPI1 (Homo sapiens, UniProt P17947 1-270); conditions: protein: recombinant; tags: N-terminal GST; dsDNA, one strand shown
# How it was run: as §1
# SPIB = SPIB (Homo sapiens, UniProt Q01892 1-262); conditions: protein: recombinant; tags: N-terminal GST; dsDNA, one strand shown
# How it was run: as §1
# ELK3 = target: T6, ELK3 (Homo sapiens, UniProt P41970 1-407); conditions: protein: recombinant; tags: N-terminal GST; dsDNA, one strand shown
# T6 sequence: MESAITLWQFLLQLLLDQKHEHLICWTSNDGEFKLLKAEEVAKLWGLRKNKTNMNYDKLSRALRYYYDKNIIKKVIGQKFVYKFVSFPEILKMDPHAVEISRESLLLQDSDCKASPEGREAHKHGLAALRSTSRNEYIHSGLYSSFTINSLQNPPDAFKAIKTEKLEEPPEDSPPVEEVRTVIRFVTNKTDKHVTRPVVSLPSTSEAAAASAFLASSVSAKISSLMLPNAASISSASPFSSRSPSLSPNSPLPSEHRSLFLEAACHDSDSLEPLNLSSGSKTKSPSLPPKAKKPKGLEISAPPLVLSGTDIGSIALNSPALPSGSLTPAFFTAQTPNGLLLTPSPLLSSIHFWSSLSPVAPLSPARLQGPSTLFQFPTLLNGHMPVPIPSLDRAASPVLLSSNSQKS
# How it was run: as §1
# FEV = target: T7, FEV (Homo sapiens, UniProt Q99581 1-238); conditions: protein: recombinant; tags: N-terminal GST; dsDNA, one strand shown
# T7 sequence: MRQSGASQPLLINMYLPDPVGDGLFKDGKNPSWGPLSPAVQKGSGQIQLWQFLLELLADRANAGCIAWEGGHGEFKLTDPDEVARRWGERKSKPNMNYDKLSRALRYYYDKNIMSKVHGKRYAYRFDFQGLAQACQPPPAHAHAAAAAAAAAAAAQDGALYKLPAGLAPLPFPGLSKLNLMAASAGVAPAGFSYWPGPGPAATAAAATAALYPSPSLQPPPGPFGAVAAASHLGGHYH
# How it was run: as §1
# ETV5 = ETV5 (Homo sapiens, UniProt P41161 1-510); conditions: protein: recombinant; tags: N-terminal GST; dsDNA, one strand shown
# How it was run: as §1
# HSF1 = HSF1 (Homo sapiens, UniProt Q00613 1-529); conditions: protein: recombinant; tags: N-terminal GST; chain copies: 3; dsDNA, one strand shown
# How it was run: as §1
# SPIC = target: T8, SPIC (Homo sapiens, UniProt Q8N5J4 1-248); conditions: protein: recombinant; tags: N-terminal GST; dsDNA, one strand shown
# T8 sequence: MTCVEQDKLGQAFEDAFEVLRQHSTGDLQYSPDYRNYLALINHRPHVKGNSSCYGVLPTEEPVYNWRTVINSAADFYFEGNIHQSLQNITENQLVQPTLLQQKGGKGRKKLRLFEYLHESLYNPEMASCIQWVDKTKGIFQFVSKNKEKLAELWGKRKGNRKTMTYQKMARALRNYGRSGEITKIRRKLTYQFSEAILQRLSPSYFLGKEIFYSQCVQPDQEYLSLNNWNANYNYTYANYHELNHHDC
# How it was run: as §1
# ELF4 = ELF4 (Homo sapiens, UniProt Q99607 1-663); conditions: protein: recombinant; tags: N-terminal GST; dsDNA, one strand shown
# How it was run: as §1
# ELK4 = target: T9, ELK4 (Homo sapiens, UniProt P28324-2 1-405); conditions: protein: recombinant; tags: N-terminal GST; dsDNA, one strand shown
# T9 sequence: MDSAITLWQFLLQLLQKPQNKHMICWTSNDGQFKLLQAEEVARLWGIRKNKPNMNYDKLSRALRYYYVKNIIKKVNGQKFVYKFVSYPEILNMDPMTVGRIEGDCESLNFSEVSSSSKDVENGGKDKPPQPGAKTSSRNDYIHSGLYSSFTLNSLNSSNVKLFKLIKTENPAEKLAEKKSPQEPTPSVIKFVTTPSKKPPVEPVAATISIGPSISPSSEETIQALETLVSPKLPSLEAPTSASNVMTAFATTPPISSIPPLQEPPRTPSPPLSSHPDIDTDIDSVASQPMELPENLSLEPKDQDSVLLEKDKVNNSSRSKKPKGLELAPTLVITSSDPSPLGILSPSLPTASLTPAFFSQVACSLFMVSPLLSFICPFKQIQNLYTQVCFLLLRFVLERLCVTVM
# How it was run: as §1
# ETV2 = target: T10, ETV2 (Homo sapiens, UniProt O00321 1-342); conditions: protein: recombinant; tags: N-terminal GST; dsDNA, one strand shown
# T10 sequence: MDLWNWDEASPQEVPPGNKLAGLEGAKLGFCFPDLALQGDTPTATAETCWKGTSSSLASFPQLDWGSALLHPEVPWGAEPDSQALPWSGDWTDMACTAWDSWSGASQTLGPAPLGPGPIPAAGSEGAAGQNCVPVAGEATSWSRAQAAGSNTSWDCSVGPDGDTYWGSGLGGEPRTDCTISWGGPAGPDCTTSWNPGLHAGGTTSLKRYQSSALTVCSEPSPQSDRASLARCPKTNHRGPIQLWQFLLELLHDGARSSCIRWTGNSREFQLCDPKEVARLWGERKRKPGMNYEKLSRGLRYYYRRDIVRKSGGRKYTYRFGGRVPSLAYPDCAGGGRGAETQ
# How it was run: as §1
# ELF3 = target: T11, ELF3 (Homo sapiens, UniProt P78545 1-371); conditions: protein: recombinant; tags: N-terminal GST; dsDNA, one strand shown
# T11 sequence: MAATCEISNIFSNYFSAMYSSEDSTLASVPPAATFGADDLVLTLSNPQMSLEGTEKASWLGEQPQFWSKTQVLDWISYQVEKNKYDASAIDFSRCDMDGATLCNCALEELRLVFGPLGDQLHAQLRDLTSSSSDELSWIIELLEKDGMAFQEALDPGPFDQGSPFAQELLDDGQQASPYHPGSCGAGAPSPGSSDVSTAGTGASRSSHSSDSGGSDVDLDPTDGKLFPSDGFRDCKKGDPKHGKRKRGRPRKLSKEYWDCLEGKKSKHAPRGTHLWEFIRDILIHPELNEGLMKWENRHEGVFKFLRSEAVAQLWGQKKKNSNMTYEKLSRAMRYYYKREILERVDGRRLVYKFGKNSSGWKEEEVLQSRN
# How it was run: as §1
# CRX = CRX (Homo sapiens, UniProt O43186 1-299); conditions: protein: recombinant; tags: N-terminal GST; dsDNA, one strand shown
# How it was run: as §1
# ETV1 = ETV1 (Homo sapiens, UniProt P50549 1-477); conditions: protein: recombinant; tags: N-terminal GST; dsDNA, one strand shown
# How it was run: as §1
# ELF4, sequence (Q99607 whole entry): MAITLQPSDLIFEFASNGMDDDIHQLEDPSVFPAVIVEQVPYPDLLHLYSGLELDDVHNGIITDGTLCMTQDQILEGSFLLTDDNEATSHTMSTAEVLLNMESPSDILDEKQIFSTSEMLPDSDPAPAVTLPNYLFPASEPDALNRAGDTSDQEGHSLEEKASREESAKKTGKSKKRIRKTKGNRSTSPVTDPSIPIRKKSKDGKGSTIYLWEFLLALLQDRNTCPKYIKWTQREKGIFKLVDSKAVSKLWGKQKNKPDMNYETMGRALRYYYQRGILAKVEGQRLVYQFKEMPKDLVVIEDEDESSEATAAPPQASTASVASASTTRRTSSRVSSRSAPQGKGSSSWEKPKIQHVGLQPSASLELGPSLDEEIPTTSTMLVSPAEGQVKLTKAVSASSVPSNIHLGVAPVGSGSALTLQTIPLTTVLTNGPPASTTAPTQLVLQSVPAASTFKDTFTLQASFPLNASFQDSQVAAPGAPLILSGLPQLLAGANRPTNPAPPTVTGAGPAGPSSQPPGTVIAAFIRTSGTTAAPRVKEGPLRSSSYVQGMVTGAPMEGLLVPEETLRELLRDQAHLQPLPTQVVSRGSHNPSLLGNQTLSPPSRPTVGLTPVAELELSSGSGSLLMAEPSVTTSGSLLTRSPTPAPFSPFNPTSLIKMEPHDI
# ETV5, sequence (P41161 whole entry): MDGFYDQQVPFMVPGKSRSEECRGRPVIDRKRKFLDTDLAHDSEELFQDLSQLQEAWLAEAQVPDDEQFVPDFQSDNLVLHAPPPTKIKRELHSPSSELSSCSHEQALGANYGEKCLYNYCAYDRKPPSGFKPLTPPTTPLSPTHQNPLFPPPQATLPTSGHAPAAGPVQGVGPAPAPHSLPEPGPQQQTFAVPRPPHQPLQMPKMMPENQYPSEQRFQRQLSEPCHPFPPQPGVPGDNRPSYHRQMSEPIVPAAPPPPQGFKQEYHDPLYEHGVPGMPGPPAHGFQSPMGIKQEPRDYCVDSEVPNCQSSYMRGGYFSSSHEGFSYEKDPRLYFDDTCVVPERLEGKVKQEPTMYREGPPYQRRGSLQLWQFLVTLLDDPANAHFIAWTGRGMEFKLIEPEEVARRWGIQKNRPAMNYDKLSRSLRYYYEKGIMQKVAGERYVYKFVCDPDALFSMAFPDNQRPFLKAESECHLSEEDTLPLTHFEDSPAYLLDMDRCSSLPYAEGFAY
# HSF1, sequence (Q00613 whole entry): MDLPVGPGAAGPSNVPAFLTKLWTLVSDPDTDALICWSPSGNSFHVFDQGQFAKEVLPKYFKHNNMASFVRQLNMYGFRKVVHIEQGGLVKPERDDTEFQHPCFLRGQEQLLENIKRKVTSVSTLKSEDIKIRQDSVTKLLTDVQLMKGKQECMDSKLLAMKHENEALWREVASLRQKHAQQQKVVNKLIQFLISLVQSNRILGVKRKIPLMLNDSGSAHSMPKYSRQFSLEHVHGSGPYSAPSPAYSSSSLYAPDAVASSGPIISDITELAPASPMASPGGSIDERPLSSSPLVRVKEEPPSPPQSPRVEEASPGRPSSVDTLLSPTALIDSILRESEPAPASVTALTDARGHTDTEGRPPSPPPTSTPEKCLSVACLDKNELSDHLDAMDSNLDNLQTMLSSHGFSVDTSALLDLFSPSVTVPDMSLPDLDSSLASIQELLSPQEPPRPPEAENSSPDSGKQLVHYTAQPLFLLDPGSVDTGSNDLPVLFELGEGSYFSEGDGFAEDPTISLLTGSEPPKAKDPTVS
# CRX, sequence (O43186 whole entry): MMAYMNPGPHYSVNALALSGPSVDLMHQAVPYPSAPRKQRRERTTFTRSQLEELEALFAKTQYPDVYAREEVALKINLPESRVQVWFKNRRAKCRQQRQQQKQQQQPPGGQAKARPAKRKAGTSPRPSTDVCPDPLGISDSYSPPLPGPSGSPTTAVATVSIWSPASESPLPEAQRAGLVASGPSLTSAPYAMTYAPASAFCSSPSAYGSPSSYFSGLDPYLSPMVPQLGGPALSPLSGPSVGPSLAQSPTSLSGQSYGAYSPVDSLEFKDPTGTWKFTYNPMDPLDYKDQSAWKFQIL
# SPIB, sequence (Q01892 whole entry): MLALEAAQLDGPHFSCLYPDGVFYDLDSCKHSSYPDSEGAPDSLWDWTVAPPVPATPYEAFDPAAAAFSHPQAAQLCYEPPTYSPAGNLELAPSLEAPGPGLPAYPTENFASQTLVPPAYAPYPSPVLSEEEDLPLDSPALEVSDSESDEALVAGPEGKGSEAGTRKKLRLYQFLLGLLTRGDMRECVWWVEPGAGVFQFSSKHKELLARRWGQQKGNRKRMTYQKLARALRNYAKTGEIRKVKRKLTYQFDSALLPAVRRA
# ELF1, sequence (P32519 whole entry): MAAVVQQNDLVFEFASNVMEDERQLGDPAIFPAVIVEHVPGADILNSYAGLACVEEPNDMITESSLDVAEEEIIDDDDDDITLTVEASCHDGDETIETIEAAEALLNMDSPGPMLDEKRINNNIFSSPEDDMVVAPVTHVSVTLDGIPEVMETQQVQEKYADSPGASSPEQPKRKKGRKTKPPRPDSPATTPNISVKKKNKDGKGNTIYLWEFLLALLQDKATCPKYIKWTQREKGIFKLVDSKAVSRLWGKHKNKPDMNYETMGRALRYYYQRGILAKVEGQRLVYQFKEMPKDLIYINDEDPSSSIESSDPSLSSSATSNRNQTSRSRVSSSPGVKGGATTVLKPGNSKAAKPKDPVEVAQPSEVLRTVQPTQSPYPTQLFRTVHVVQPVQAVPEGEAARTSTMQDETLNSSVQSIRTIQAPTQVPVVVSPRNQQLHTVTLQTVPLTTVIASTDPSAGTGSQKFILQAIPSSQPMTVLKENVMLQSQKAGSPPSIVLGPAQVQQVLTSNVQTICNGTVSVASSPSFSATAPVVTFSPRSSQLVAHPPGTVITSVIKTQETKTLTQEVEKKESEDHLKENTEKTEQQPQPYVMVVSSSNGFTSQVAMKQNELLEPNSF
# ETV1, sequence (P50549 whole entry): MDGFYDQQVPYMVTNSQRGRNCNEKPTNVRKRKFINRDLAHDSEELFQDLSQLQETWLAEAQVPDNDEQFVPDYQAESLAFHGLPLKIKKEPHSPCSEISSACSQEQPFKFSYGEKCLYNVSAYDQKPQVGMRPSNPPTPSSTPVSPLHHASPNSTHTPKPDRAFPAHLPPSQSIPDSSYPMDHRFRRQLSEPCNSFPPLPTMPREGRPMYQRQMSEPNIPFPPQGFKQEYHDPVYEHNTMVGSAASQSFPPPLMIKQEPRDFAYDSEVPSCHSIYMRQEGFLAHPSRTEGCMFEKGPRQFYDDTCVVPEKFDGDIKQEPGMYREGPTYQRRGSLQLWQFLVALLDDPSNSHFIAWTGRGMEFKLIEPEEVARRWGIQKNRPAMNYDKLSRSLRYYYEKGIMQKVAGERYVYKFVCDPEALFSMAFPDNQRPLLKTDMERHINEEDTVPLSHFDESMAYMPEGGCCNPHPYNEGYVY
sequence,measurement,setting,value
GCACTT,binding signal,FLI1,"1.61 fold enrichment (6-mer frequency, TF over GST control)"
same,binding signal,ELK1,"2 fold enrichment (6-mer frequency, TF over GST control)"
same,binding signal,GABPA,"1.87 fold enrichment (6-mer frequency, TF over GST control)"
same,binding signal,ERG,"1.93 fold enrichment (6-mer frequency, TF over GST control)"
same,binding signal,ELF1,"1.77 fold enrichment (6-mer frequency, TF over GST control)"
same,binding signal,EHF,"1.79 fold enrichment (6-mer frequency, TF over GST control)"
same,binding signal,SPI1,"2.23 fold enrichment (6-mer frequency, TF over GST control)"
same,binding signal,SPIB,"1.7 fold enrichment (6-mer frequency, TF over GST control)"
same,binding signal,ELK3,"1.99 fold enrichment (6-mer frequency, TF over GST control)"
same,binding signal,FEV,"2.33 fold enrichment (6-mer frequency, TF over GST control)"
same,binding signal,ETV5,"1.88 fold enrichment (6-mer frequency, TF over GST control)"
same,binding signal,HSF1,"1.17 fold enrichment (6-mer frequency, TF over GST control)"
same,binding signal,SPIC,"1.63 fold enrichment (6-mer frequency, TF over GST control)"
same,binding signal,ELF4,"1.77 fold enrichment (6-mer frequency, TF over GST control)"
same,binding signal,ELK4,"1.62 fold enrichment (6-mer frequency, TF over GST control)"
same,binding signal,ETV2,"1.66 fold enrichment (6-mer frequency, TF over GST control)"
same,binding signal,ELF3,"1.85 fold enrichment (6-mer frequency, TF over GST control)"
same,binding signal,CRX,"1.16 fold enrichment (6-mer frequency, TF over GST control)"
same,binding signal,ETV1,"1.86 fold enrichment (6-mer frequency, TF over GST control)"
